Among the data in PubChem BioAssay (NCI) are growth values, retold here.

The panel holds about 83,000 compounds, 20% with a hit somewhere; the sample as a whole holds those more often.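 In brief: 96-well plates, 48 h treatment, single concentration, percent growth endpoint.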 Calls of active or inactive are those of the source.

The subject of this experiment is NCI/ADR-RES ovarian. The experiment in a line: NCI-60 one-dose screen, 48 h (100 = growth as untreated, 0 = no growth, -100 = all killed). The following applies: 10 µM unless noted. Here is the method:
Growth inhibition of the NCI/ADR-RES human […] tumor cell line is measured as a screen for anti-cancer activity. Cells are grown in 96 well plates and exposed to the test compound for 48 hours. Compounds are tested at a single concentration, which is 10^-5 M for most compounds. The reported endpoint is percent growth (GI% or GIPRCNT), where numbers from 0 - 100% represent growth inhibition, and numbers from -100% - 0 represent cell death. For example, a value of 40 represents 60% growth inhibition. A value of 0 means no net growth occurred over the course of the experiment. A value of -40 indicates 40% of cells at the beginning of the experiment died by the end of the experiment. A value of -100 means all cells are dead at the end of the experiment.
NCI-60 Human Tumor Cell Lines Screen was performed using the standard one-dose NCI protocol, which is described in more detail at https://dtp.cancer.gov/discovery_development/nci-60/default.htm.
Compounds with GIPRCNT values below 10 were considered active. Activity score was based on GIPRCNT using the following formula: […]
Score is 0 for GIPRCNT values of 100 or above, 50 for GIPRCNT values of 0, and 100 for GIPRCNT values of -100.
For the molecule `COC(=O)/C=C/c1cccc2c1C(=O)NC(C)(c1cc3cc4ccccc4cc3oc1=O)N2` (stereo not given), the growth is 35.2% (inactive).

Regarding `Cc1ccc(NC(=O)CN2CCN(c3ncnc4c3cnn4-c3ccccc3)CC2)cc1`, the growth was 79.5% (inactive).

Consider `CC(C)CSc1nc(NCCc2c[nH]c3ccccc23)c(C#N)c(-c2ccc(Cl)cc2)n1`, for which the growth is 54.7% (inactive).

Consider `COc1cc(OC)cc(C(=O)Nc2cccc(-c3cn(-c4ccc(S(N)(=O)=O)cc4)nn3)c2)c1`, for which the growth was 94.4% (inactive).

For `Cc1ccc(S(=O)(=O)c2nc(S(=O)(=O)c3ccc(C)cc3)c(Cl)s2)cc1`, the growth is 29.5% (inactive).

Turning to `COc1c(F)ccc(C(=O)Nc2ccc3nc(NC(=O)C4CCCN(S(=O)(=O)c5ccc(C(F)(F)F)cc5)C4)sc3c2)c1F` (stereo not given), the growth is 80% (inactive).

Take `CC(C)c1sc(NC(=O)c2cc(NC(=O)c3cc(NC(=O)c4cscn4)cn3C)cn2C)nc1C(=O)NCCCN(C)C`: the growth is 103% (inactive).

With `CCOC(=O)c1ccc(Nc2nc(NN)nc(-c3ccc(F)cc3)c2C#N)cc1`, the growth was 110% (inactive).

`Cc1ccc(NCC(=O)Cn2cc(COc3ccc(C=Nc4cnc5ccccc5c4)cc3)nn2)cc1`: the growth is 113% (inactive).

In the case of `Cc1ccccc1[C@H]1C(C(=O)c2ccc(Cl)cc2)C2(N[C@@H]1c1ccccc1)C(=O)Nc1ccccc12` (stereo not given in full), the growth was -68.2% (active).

As for `Cc1ccccc1[C@H]1C(C(=O)c2ccc(Cl)cc2)C2(N[C@@H]1c1ccccc1)C(=O)Nc1ccc(Br)cc12` (stereo not given in full), the growth was -55.1% (active).

Consider `Nc1nc(-c2ccccc2)c(N=Nc2ccc([N+](=O)[O-])cc2Cl)s1`, for which the growth was 89.6% (inactive).

In the case of `COc1ccc(C(=O)/C=C/c2ccccc2Br)cc1S(N)(=O)=O`, the growth is 16.1% (inactive).

Take `CN(C)c1nc(NCCNS(=O)(=O)c2ccc(C3=Nc4c(N)nc(N)nc4NC(c4ccc(F)cc4)C3)cc2)nc(Nc2ccc(F)cc2)n1` (stereo not given): the growth was 98% (inactive).

Take `Cc1ncsc1-c1ccc(CNC(=O)[C@@H]2C[C@@H](O)CN2C(=O)[C@@H](NC(=O)C2(F)CC2)C(C)(C)C)c(OCCOCCOCCOCCOc2nc(Nc3cc(S(C)(=O)=O)ccc3N[C@@H](c3cccc4c3OC(F)(F)O4)c3ncccc3Cl)nc(N3CCNCC3)n2)c1`: the growth was 103% (inactive).

As for `COc1ccc(C2=NN(c3ccccc3)C(c3ccc(OC)c(OCc4ccccc4)c3)C2)cc1OC` (stereo not given), the growth was 103% (inactive).

Take `Cn1cc(-c2nnc(N)nc2-c2c[nH]c3ccc(Br)cc23)c2cc(Br)cnc21`: the growth is 64.5% (inactive).

Turning to `O=C(COc1ccc2c(c1)CCCC(=O)N2)NCc1ccccc1`, the growth was 80.2% (inactive).

In the case of `CCCCCCCCc1ccc(C(=O)Nc2ccc(C)cc2C(=O)O)cc1C`, the growth was 96.3% (inactive).

Regarding `C#CCOc1ccc(/C=N/Nc2nc(-c3ccc(F)cc3)cs2)cc1OC`, the growth is 32.2% (inactive).

Turning to `CCN(CC)c1ccnc(CNCCSC(c2ccccc2)(c2ccccc2)c2ccc(OC)cc2)c1`, the growth was -64.5% (active).

With `CN1CCN(c2ccc3c(c2)nc(NNC(=O)c2ncccn2)c2cccn23)CC1`, the growth was 4.15% (active).

For the molecule `Cc1occc1C(=O)NN1C(=O)/C(=C/C=C/c2ccc([N+](=O)[O-])o2)SC1=S`, the growth was -6.81% (active).

For the molecule `COc1ccc2[nH]cc(-c3nnc(N)nc3-c3cn(C)c4ncc(Br)cc34)c2c1`, the growth was 83.5% (inactive).

For `CC(=O)c1cc(C(=O)c2ccccc2)n2c1ccc1ccccc12`, the growth is 101% (inactive).

In the case of `CC(=O)Nc1cccc(Nc2nc(N[C@H]3CCCc4ccccc43)c3ccccc3n2)c1`, the growth is 100% (inactive).

For the molecule `NS(=O)(=O)c1ccc(-n2cc(-c3cccc(NC(=O)c4cc(C(F)(F)F)cc(C(F)(F)F)c4)c3)nn2)cc1`, the growth was 81.6% (inactive).

Turning to `CNC(=O)c1cc(Oc2ccc3nc(NC(=O)Nc4cccc(OC(F)(F)F)c4)sc3c2)ccn1`, the growth was -2.64% (active).

Regarding `CN1CCN(/C(=N\c2sc(-c3ccccc3)nc2-c2ccccc2)c2ccccc2)CC1`, the growth was 90.4% (inactive).

For `C=C1CC[C@@H]2[C@]3(C)COC(c4cn(-c5ccccc5)nc4-c4ccccc4)O[C@@H]3CC[C@@]2(C)[C@@H]1C/C=C1/C(=O)OC[C@H]1O` (stereo not given in full), the growth was -69.4% (active).

Consider `O=C(c1ccccc1)C(c1c[nH]c2ccccc12)c1c[nH]c2ccccc12`, for which the growth is 47.4% (inactive).

`N#Cc1c(-c2ccccc2Cl)cc(-c2c[nH]c3ccccc23)[nH]c1=O`: the growth is 82.3% (inactive).

In the case of `COC1=C[C@]23CCC(=O)N2CCc2cc4c(cc2[C@@H]3[C@@H]1OC(=O)[C@H](C)O)OCO4`, the growth is 74.6% (inactive).

For `O=C(NNc1nc2cc(F)ccc2n2c(CN3CC4CNCC4C3)ccc12)c1ccncn1` (stereo not given), the growth was 59.8% (inactive).

`CCCCOc1ccc(NC(=O)c2sc3nc(C)ccc3c2N)cc1`: the growth is -39.3% (active).

With `N#Cc1c(-c2ccc(Cl)cc2)nc2n[nH]c(-c3ccc(Cl)cc3)c2c1-c1ccc(C(F)(F)F)cc1`, the growth was -24.5% (active).

Take `CN(C)c1nc(NCCNS(=O)(=O)c2ccc(C(=O)/C=C/c3ccc(Cl)cc3)cc2)nc(Nc2ccc(F)cc2)n1`: the growth was -83.5% (active).

As to `Cn1cc(NC(=O)c2cc(NC(=O)c3ccc(/C=C/c4ccccc4)cc3)cn2C)cc1C(=O)NCCCN1CCOCC1`, the growth is 90.2% (inactive).

Turning to `O=c1oc2ccc(Br)cc2cc1C1=CSc2nc3sc4c(c3c(=O)n2N=C1)CCCC4`, the growth is 106% (inactive).

As for `Nc1nnc(-c2c[nH]c3ncc(Br)cc23)c(-c2c[nH]c3ccc(F)cc23)n1`, the growth was 70.7% (inactive).
